# Assay results taken from PubChem BioAssay (NCI).
# Compounds without any hit were thinned out: in the full panel of roughly 79,000, 15% have a hit. Values without a mark were called inactive. Active and inactive are the calls of the source. Rule as the data show it: active = growth inhibition above about 70%; inactive = the rest.
# Columns and labels:
# [1] = NCI Yeast Anticancer Drug Screen. Data for the rad52 strain (AID 147);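 also: 0% = growth of vehicle-treated control cultures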; conditions: S. cerevisiae rad52 mutant growth inhibition, hits give high values
# In short: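 Read-out: growth inhibition versus vehicle-treated controls. Cells were a DNA repair-deficient yeast strain treated with compounds.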
# [2] = NCI Yeast Anticancer Drug Screen. Data for the wt1 strain (AID 149);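 also: 0% = growth of vehicle-treated wt1 cultures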; conditions: S. cerevisiae wt1 strain (SPY 50644) growth inhibition, hits give high values
# In short: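 Measured: growth of wt1 yeast under compound versus vehicle treatment, reported as inhibition.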
# [3] = NCI Yeast Anticancer Drug Screen. Data for the rad50EPP+ strain (AID 151);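 also: 0% = growth of vehicle-treated control cultures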; conditions: S. cerevisiae rad50 mutant strain, hits give high values
# In short: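 Growth inhibition read against vehicle controls in rad50EPP+ yeast, a strain altered in DNA damage repair, after compound exposure.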
# [4] = NCI Yeast Anticancer Drug Screen. Data for the mgt1 strain (AID 153); conditions: S. cerevisiae mgt1 mutant growth inhibition, hits give high values
# In short: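 mgt1 yeast grown with test compound; read-out is growth inhibition versus vehicle-treated cultures.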
# [5] = NCI Yeast Anticancer Drug Screen. Data for the rad50 strain (AID 155);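 also: 0% = growth of vehicle-only cultures of the same strain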; conditions: S. cerevisiae rad50 strain growth inhibition, hits give high values
# In short: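 Growth of the mutant yeast was measured after compound exposure and referenced to vehicle-treated cultures.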
# [6] = NCI Yeast Anticancer Drug Screen. Data for the mec2-1 strain (AID 157); conditions: S. cerevisiae mec2-1 strain, hits give high values
# In short: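 Yeast mec2-1 mutant treated with compound. Readout: growth inhibition vs vehicle controls.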
# [7] = NCI Yeast Anticancer Drug Screen. Data for the rad14 strain (AID 159);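 also: 0% = growth of vehicle-treated control cultures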; conditions: S. cerevisiae rad14 strain growth inhibition, hits give high values
# In short: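 Here, inhibition of yeast growth was measured after compound exposure, using a strain with a genetic defect in DNA damage repair and vehicle-treated cultures as the reference.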
# [8] = NCI Yeast Anticancer Drug Screen. Data for the sgs1 mgt1 strain (AID 161);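 also: 0% = growth of cultures given vehicle only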; conditions: S. cerevisiae sgs1 mgt1 strain, hits give high values
# In short: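 Genetically altered yeast, compound exposure, growth inhibition relative to vehicle.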
# [9] = NCI Yeast Anticancer Drug Screen. Data for the CLN2oe strain (AID 163);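 also: 0% = growth of vehicle-only control cultures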; conditions: S. cerevisiae CLN2oe strain, hits give high values
# In short: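 Read-out: yeast growth inhibition, expressed relative to vehicle-only controls. The strain bears an engineered cell-cycle alteration.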
# [10] = NCI Yeast Anticancer Drug Screen. Data for the cln2 rad14 strain (AID 165);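 also: 0% = growth equal to vehicle treated cultures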; conditions: S. cerevisiae cln2 rad14 strain, hits give high values
# In short: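 cln2 rad14 yeast strain; compound exposure; growth inhibition read vs vehicle controls.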
# [11] = NCI Yeast Anticancer Drug Screen. Data for the bub3 strain (AID 167); conditions: S. cerevisiae bub3 mutant strain, hits give high values
# In short: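 Whole-cell yeast assay. The mutant strain was incubated with compounds, and growth inhibition was determined by comparison with vehicle-treated cells.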
# [12] = NCI Yeast Anticancer Drug Screen. Data for the wt2 strain (AID 169);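 also: 0% = growth of vehicle-treated yeast cultures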; conditions: S. cerevisiae wt2 strain growth inhibition, hits give high values
# In short: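 Read-out: growth inhibition versus vehicle-treated control cultures after compound exposure of the yeast strain.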
# [13] = NCI Yeast Anticancer Drug Screen. Data for the mlh1 strain (AID 171);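 also: 0% = growth of vehicle-treated control cultures of the same strain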; conditions: S. cerevisiae mlh1 strain growth inhibition, hits give high values
# In short: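 Read-out: growth inhibition versus vehicle controls. Strain: engineered yeast with a defined DNA repair or cell cycle defect, compound-treated.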
# [14] = NCI Yeast Anticancer Drug Screen. Data for the sgs1 strain (AID 173);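 also: 0% = growth of vehicle-only control cultures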; conditions: S. cerevisiae sgs1 mutant, hits give high values
# In short: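 Read-out: yeast growth inhibition relative to vehicle controls, following compound exposure of a strain with a defined DNA repair/cell cycle alteration.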
# [15] = NCI Yeast Anticancer Drug Screen. Data for the mlh1 rad18 strain (AID 175); conditions: S. cerevisiae mlh1 rad18 strain growth inhibition, hits give high values
# In short: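 Yeast w/ defined DNA-repair lesions; compound exposure; growth vs vehicle controls → % inhibition.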
# [16] = NCI Yeast Anticancer Drug Screen. Data for the rad18 strain (AID 177); conditions: S. cerevisiae rad18 mutant growth inhibition, hits give high values
# In short: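 Readout: growth inhibition vs vehicle controls. Cells: genetically altered yeast strain, DNA repair defect.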
# [17] = at 5.0 µM (retest, dose inferred, filed as 0.5)
# [18] = at 50.0 µM (retest, dose inferred, filed as 5.0)
compound,measurement,setting,value
C[N+](C)([O-])CCCNc1c2ccccc2nc2cccc([N+](=O)[O-])c12,growth inhibition,[1]; at 1.2 µM,54%
same,growth inhibition,[1]; at 3.7 µM,86% (active)
same,growth inhibition,[1]; at 11.0 µM,94% (active)
same,growth inhibition,[1]; at 33.0 µM,96% (active)
same,growth inhibition,[1]; at 100.0 µM,96% (active)
same,growth inhibition,[2]; at 1.2 µM,-3%
same,growth inhibition,[2]; at 3.7 µM,7%
same,growth inhibition,[2]; at 11.0 µM,24%
same,growth inhibition,[2]; at 33.0 µM,80% (active)
same,growth inhibition,[2]; at 100.0 µM,94% (active)
same,growth inhibition,[3]; at 1.2 µM,28%
same,growth inhibition,[3]; at 3.7 µM,44%
same,growth inhibition,[3]; at 11.0 µM,79% (active)
same,growth inhibition,[3]; at 33.0 µM,94% (active)
same,growth inhibition,[3]; at 100.0 µM,95% (active)
same,growth inhibition,[4]; at 1.2 µM,-5%
same,growth inhibition,[4]; at 3.7 µM,-10%
same,growth inhibition,[4]; at 11.0 µM,7%
same,growth inhibition,[4]; at 33.0 µM,70% (active)
same,growth inhibition,[4]; at 100.0 µM,93% (active)
same,growth inhibition,[5]; at 1.2 µM,31%
same,growth inhibition,[5]; at 3.7 µM,68%
same,growth inhibition,[5]; [17],63%
same,growth inhibition,[5]; at 11.0 µM,91% (active)
same,growth inhibition,[5]; at 33.0 µM,94% (active)
same,growth inhibition,[5]; [18],89% (active)
same,growth inhibition,[5]; at 50.0 µM,86.8% (active)
same,growth inhibition,[5]; at 100.0 µM,95% (active)
same,growth inhibition,[6]; at 1.2 µM,3%
same,growth inhibition,[6]; at 3.7 µM,54%
same,growth inhibition,[6]; [17],54%
same,growth inhibition,[6]; at 11.0 µM,93% (active)
same,growth inhibition,[6]; at 33.0 µM,97% (active)
same,growth inhibition,[6]; [18],95% (active)
same,growth inhibition,[6]; at 50.0 µM,88% (active)
same,growth inhibition,[6]; at 100.0 µM,96% (active)
same,growth inhibition,[7]; at 1.2 µM,41%
same,growth inhibition,[7]; at 3.7 µM,90% (active)
same,growth inhibition,[7]; at 11.0 µM,94% (active)
same,growth inhibition,[7]; at 33.0 µM,96% (active)
same,growth inhibition,[7]; at 100.0 µM,96% (active)
same,growth inhibition,[8]; [17],41%
same,growth inhibition,[8]; [18],89% (active)
same,growth inhibition,[8]; at 50.0 µM,83.2% (active)
same,growth inhibition,[9]; at 1.2 µM,-2%
same,growth inhibition,[9]; at 3.7 µM,-1%
same,growth inhibition,[9]; at 11.0 µM,33%
same,growth inhibition,[9]; at 33.0 µM,82% (active)
same,growth inhibition,[9]; at 100.0 µM,93% (active)
same,growth inhibition,[10]; [17],85% (active)
same,growth inhibition,[10]; [18],96% (active)
same,growth inhibition,[10]; at 50.0 µM,87.2% (active)
same,growth inhibition,[11]; at 1.2 µM,-25%
same,growth inhibition,[11]; at 3.7 µM,-14%
same,growth inhibition,[11]; [17],6%
same,growth inhibition,[11]; at 11.0 µM,15%
same,growth inhibition,[11]; at 33.0 µM,79% (active)
same,growth inhibition,[11]; [18],74% (active)
same,growth inhibition,[11]; at 50.0 µM,52.6%
same,growth inhibition,[11]; at 100.0 µM,95% (active)
same,growth inhibition,[12]; at 1.2 µM,-1%
same,growth inhibition,[12]; at 3.7 µM,20%
same,growth inhibition,[12]; at 11.0 µM,26%
same,growth inhibition,[12]; at 33.0 µM,84% (active)
same,growth inhibition,[12]; at 100.0 µM,94% (active)
same,growth inhibition,[13]; at 1.2 µM,14%
same,growth inhibition,[13]; at 3.7 µM,22%
same,growth inhibition,[13]; at 11.0 µM,44%
same,growth inhibition,[13]; at 33.0 µM,89% (active)
same,growth inhibition,[13]; at 100.0 µM,95% (active)
same,growth inhibition,[14]; at 1.2 µM,80% (active)
same,growth inhibition,[14]; at 3.7 µM,89% (active)
same,growth inhibition,[14]; at 11.0 µM,94% (active)
same,growth inhibition,[14]; at 33.0 µM,94% (active)
same,growth inhibition,[14]; at 100.0 µM,97% (active)
same,growth inhibition,[15]; [17],81% (active)
same,growth inhibition,[15]; [18],95% (active)
same,growth inhibition,[15]; at 50.0 µM,78.5% (active)
same,growth inhibition,[16]; at 1.2 µM,95% (active)
same,growth inhibition,[16]; at 3.7 µM,96% (active)
same,growth inhibition,[16]; at 11.0 µM,96% (active)
same,growth inhibition,[16]; at 33.0 µM,97% (active)
same,growth inhibition,[16]; at 100.0 µM,97% (active)
